Test results taken from PubChem BioAssay (EPA / NIEHS).
Several values for one entry are separate records, joined by “and”; a condition that tells them apart may be missing. Equal entries are not always repeated. Records with an inconclusive call do not appear. Some compounds were tested as several samples or in several runs, with calls that do not always agree. Activity calls are given as the source filed them. How the source made its calls, unless noted: active means hit-call score of the fitted dose curve at least 0.9, where 1 is the maximum; inactive means score below 0.9.

Tests used:
[1] = IUF_NPC2c_oligodendrocyte_migration_120hr: Leibniz Research Institute for Environmental Medicine (IUF) 120-hour Neural Progenitor Cell Migration Assay for Oligodendrocyte Migration (NPC2c) (AID 2284297)
How it was run: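 Read-out is the mean distance of O4-positive oligodendrocytes from the sphere core edge at 120 h, normalized to radial glia migration and fitted in the gain direction against DMSO. Spheres of primary human neural progenitors differentiated on laminin under continuous compound exposure.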

[2] = IUF_NPC2a_radial_glia_migration_72hr: Leibniz Research Institute for Environmental Medicine (IUF) 72-hour Neural Progenitor Cell Migration Assay for Radial Glia Migration (NPC2a) (AID 2284299)
How it was run: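 Single 0.3 mm neurospheres were plated per well in N2 differentiation medium and exposed from the start of differentiation. After 72 hours, brightfield images were taken and radial glia migration from the sphere core edge was measured manually in four directions, averaged per well.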

[3] = IUF_NPC3_neuronal_differentiation_120hr: Leibniz Research Institute for Environmental Medicine (IUF) 120-hour Neuronal Differentiation Assay (NPC3) (AID 2284301)
How it was run: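 Value is percent TUBB3-positive neurons among Hoechst-stained nuclei in the migration area, scored by trained CNN after 120 h differentiation. Primary hNPC spheres on poly-D-lysine/laminin, N2 medium, continuous dosing from day 0, half-refeed day 3; DMSO reference.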

[4] = IUF_NPC4_neurite_length_120hr: Leibniz Research Institute for Environmental Medicine (IUF) 120-hour Neuronal Morphology Assay for Neurite Length (NPC4) (AID 2284302)
How it was run: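 Neurite length, the mean in um across TUBB3-stained neurons, is derived by skeletonization of high-content images after 120 h differentiation. Compound exposure, 7 concentrations plus solvent control, ran from plating of hNPC spheres on poly-D-lysine/laminin, with medium half-replaced on day 3.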

[5] = IUF_NPC5_oligodendrocyte_differentiation_120hr: Leibniz Research Institute for Environmental Medicine (IUF) 120-hour Oligodendrocyte Differentiation Assay (NPC5) (AID 2284304; active means hit-call score of the fitted dose curve at least 0.9, where 1 is the maximum;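 further: primary human fetal neural progenitor spheres plated to migrate and differentiate; share of O4-positive cells among Hoechst nuclei found by CNN image analysis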)
How it was run: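 Oligodendrocyte differentiation was scored after 120 h as the O4-positive share of Hoechst-stained nuclei across the neurosphere migration area, using a trained convolutional neural network on high-content fluorescence images. Human fetal neural progenitor spheres were dosed from day 0, normalised to DMSO.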

[6] = IUF_NPC4_neurite_area_120hr: Leibniz Research Institute for Environmental Medicine (IUF) 120-hour Neuronal Morphology Assay for Neurite Area (NPC4) (AID 2284305; active means hit-call score of the fitted dose curve at least 0.9, where 1 is the maximum)
How it was run: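 Neurite area (pixels, nuclei excluded) of TUBB3-positive neurons from hNPC spheres differentiating 5 days under continuous exposure at 37 C, 5% CO2. High-content imaging; loss of signal versus DMSO control across 7 concentrations.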

[7] = IUF_NPC2-5_cytotoxicity_72hr: Cytotoxicity Assessment at 72 hours in the Leibniz Research Institute for Environmental Medicine (IUF) Neural Progenitor Cell Migration and Differentiation Assay for Cytotoxicity (NPC2-5) (AID 2284306; active means hit-call score of the fitted dose curve at least 0.9, where 1 is the maximum;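 further: LDH release into supernatant measured by resorufin fluorescence marking membrane damage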)
How it was run: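 Membrane-integrity cytotoxicity at 72 h, read as LDH-driven resorufin fluorescence in supernatant. hNPC spheres from fetal cortex differentiate on coated plates in N2 medium, 37C, 5% CO2; seven serial compound concentrations plus solvent control (DMSO ≤0.1%).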

[8] = IUF_NPC2-5_cytotoxicity_120hr: Cytotoxicity Assessment at 120 hours in the Leibniz Research Institute for Environmental Medicine (IUF) Neural Progenitor Cell Migration and Differentiation Assay (NPC2-5) (AID 2284307; active means hit-call score of the fitted dose curve at least 0.9, where 1 is the maximum;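 on AC50: LDH released into supernatant as membrane damage marker via resorufin fluorescence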)
How it was run: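 Sphere plating starts differentiation and exposure together at day 0. Compound solution is half-replaced on day 3. At 120 h, medium supernatant is taken for an LDH membrane-integrity read based on resazurin reduction to resorufin fluorescence.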

[9] = read-out: Matrix Metallopeptidase 1 (MMP1), MMP1 (gene 4312); test: BSK_MyoF_MMP1: BioMAP Diversity Plus: MyoF Assay for Matrix Metallopeptidase 1 (MMP1) Biomarker Activity (AID 2284268); conditions: primary human lung fibroblasts
How it was run: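 Lung fibroblast cultures were dosed with test chemicals and, after 24 h, MMP1 levels were measured by ELISA; responses were referenced to DMSO and analysed for increases.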

[10] = read-out: TIMP metallopeptidase inhibitor 1 (TIMP1), TIMP1 (gene 7076); test: BSK_MyoF_TIMP1: BioMAP Diversity Plus: MyoF Assay for TIMP metallopeptidase inhibitor 1 (TIMP1) Biomarker Activity (AID 2284269); conditions: primary human lung fibroblasts
Procedure: BSK_MyoF is a cell-based, multiplexed-readout assay that uses lung fibroblasts, […], with measurements taken at 24 hours after chemical dosing in a microplate: 96-well plate.BSK_MyoF_TIMP1 is an assay component measured in the BSK_MyoF assay. It measures TIMP-1 antibody related to regulation of gene expression using ELISA technology.Data from the assay component BSK_MyoF_TIMP1 was analyzed at the endpoint, BSK_MyoF_TIMP1, in the positive analysis fitting direction relative to DMSO as the negative control and baseline of activity. Using a type of binding reporter, gain or loss-of-signal activity can be used to understand protein changes. […]
The levels of cell surface (or secreted, indicated by the prefix "s") biomarker endpoints were measured by ELISA. Overt cytotoxicity to cells in confluent adherent cultures (all systems other than the BT system) was assessed by measuring total protein levels using sulforhodamine B (SRB) staining in parallel cultures at the time of biomarker measurements, indicated as SRB endpoints. For proliferation assays for adherent cell types, individual cell types are cultured at sub-confluence and relative cell numbers quantified by SRB staining at time points optimized for each system (48 h: 3C and CASM3C systems; 72 h: BT and HDF3CGF systems; 96 h: SAg system). […] Plates were read after 6 h.

Measured: AC50

CCOP(=S)(Oc1cnc(C(C)(C)C)nc1)OC(C)C (stereo not drawn)
not listed: [9] | [10]
inactive: all other assays above

CCOP(=O)(OCC)Oc1cc(C)nc(C(C)C)n1
not listed: [9] | [10]
inactive: all other assays above

CSC1=N[C@@](C)(c2ccccc2)C(=O)N1Nc1ccccc1
not listed: [5] | [9] | [10]
inactive: all other assays above

CN(C)[C@@H]1C(=O)C(C(N)=O)=C(O)[C@@]2(O)C(=O)C3=C(O)c4c(O)cccc4[C@@](C)(O)[C@H]3[C@H](O)[C@@H]12
active: [1] 55.1 µM | [2] 76.1 µM | [8] 25.8 µM
not listed: [6]
inactive: all other assays above

CCOC(=O)CC(SP(=O)(OC)OC)C(=O)OCC (stereo not drawn)
not listed: [9] | [10]
inactive: all other assays above

C[N+]1(C)CCCCC1
active: [8] 0.0969 µM
not listed: [9] | [10]
inactive: all other assays above

CCOP(=S)(OCC)SCCSCC
not listed: [5] | [9] | [10]
inactive: all other assays above

CCOP(=O)(NC(C)C)Oc1ccc(SC)c(C)c1 (stereo not drawn)
active: [5] 10.2 µM
not listed: [9] | [10]
inactive: all other assays above

S=C1NCCN1
not listed: [9] | [10]
inactive: all other assays above

CC(C)N(C(=O)SCC(Cl)=C(Cl)Cl)C(C)C
not listed: [6] | [9] | [10]
inactive: all other assays above

CCOP(=S)(OCC)Oc1cc(C)nc(C(C)C)n1
not listed: [9] | [10]
inactive: all other assays above

CON=C(C(=O)OC)c1ccccc1CON=C(C)c1cccc(C(F)(F)F)c1
active: [1] 71.2 µM | [3] 1.06 µM | [4] 24.7 µM | [5] 7.95 µM | [6] 0.127 µM
inactive: [2] | [7] | [8]

CC[C@H](C)[C@H]1O[C@]2(C=C[C@@H]1C)C[C@@H]1C[C@@H](C/C=C(\C)[C@@H](O[C@H]3C[C@H](OC)[C@@H](O[C@H]4C[C@H](OC)[C@@H](NC)[C@H](C)O4)[C@H](C)O3)[C@@H](C)/C=C/C=C3\CO[C@@H]4[C@H](O)C(C)=C[C@@H](C(=O)O1)[C@]34O)O2
active: [1] 932 nM and 1.74 µM | [2] 2.13 µM and 3.89 µM | [3] 1.27 µM | [4] 979 nM and 3.08 µM | [5] 305 nM and 96.9 nM | [6] 1.04 µM and 5.11 µM | [7] 1.88 µM and 4.62 µM | [8] 1.05 µM and 1.48 µM

CCCSP(=O)(OCC)SCCC
not listed: [9] | [10]
inactive: all other assays above

CC(=NC#N)N(C)Cc1ccc(Cl)nc1
not listed: [5] | [9] | [10]
inactive: all other assays above

CC1=NNC(=O)N(/N=C/c2cccnc2)C1
not listed: [5] | [9] | [10]
inactive: all other assays above

COP(=O)(NC(C)=O)SC (stereo not drawn)
not listed: [9] | [10]
inactive: all other assays above

C=C(C)[C@H]1Cc2c(ccc3c2O[C@@H]2COc4cc(OC)c(OC)cc4[C@@H]2C3=O)O1
inactive: [1] | [7] | [8]
active: [1] 0.0062 µM | [2] 220 nM and 4.24 nM | [3] 58 nM and 7.87 nM | [4] 224 nM and 10 nM | [6] 220 nM and 15.5 nM

CCOP(=S)(OCC)OC(Cl)C(Cl)(Cl)Cl (stereo not drawn)
not listed: [9] | [10]
inactive: all other assays above

CN1COCN(Cc2cnc(Cl)s2)C1=N[N+](=O)[O-]
not listed: [9] | [10]
inactive: all other assays above

COP(=O)(OC)OC(Br)C(Cl)(Cl)Br (stereo not drawn)
inactive: [7]
active: [1] 34.9 µM | [2] 39 µM | [3] 40.9 µM | [4] 23.5 µM | [6] 27 µM | [8] 70.1 µM

CCCCSP(=O)(SCCCC)SCCCC
not listed: [9] | [10]
inactive: all other assays above

COP(=O)(OC)C(O)C(Cl)(Cl)Cl (stereo not drawn)
inactive: [1] | [2] | [3] | [7] | [8]
active: [4] 5.03 µM | [6] 5.08 µM

O=[N+]([O-])c1cc(C(F)(F)F)c(Cl)c([N+](=O)[O-])c1Nc1ncc(C(F)(F)F)cc1Cl
active: [9] 3.25 µM | [10] 3.9 µM | [1] 0.736 µM | [2] 0.73 µM | [3] 0.601 µM | [4] 1.02 µM | [5] 1.3 µM | [6] 1.13 µM | [7] 3.71 µM | [8] 1.08 µM
